Consider 22 compounds from PubChem BioAssay (EPA / NIEHS).

Results filed as inconclusive are left out. The source made the active and inactive calls. The calls were made as follows: active = hit-call score of the fitted dose curve at least 0.9, where 1 is the maximum; inconclusive = response in the unintended direction; inactive = score below 0.9.

The AC50 is the concentration giving half of the maximal activity seen.

Chain of Nucleoli Translocation, AR (gene 367) (P10275 whole entry, looked up, the tested form may be a part): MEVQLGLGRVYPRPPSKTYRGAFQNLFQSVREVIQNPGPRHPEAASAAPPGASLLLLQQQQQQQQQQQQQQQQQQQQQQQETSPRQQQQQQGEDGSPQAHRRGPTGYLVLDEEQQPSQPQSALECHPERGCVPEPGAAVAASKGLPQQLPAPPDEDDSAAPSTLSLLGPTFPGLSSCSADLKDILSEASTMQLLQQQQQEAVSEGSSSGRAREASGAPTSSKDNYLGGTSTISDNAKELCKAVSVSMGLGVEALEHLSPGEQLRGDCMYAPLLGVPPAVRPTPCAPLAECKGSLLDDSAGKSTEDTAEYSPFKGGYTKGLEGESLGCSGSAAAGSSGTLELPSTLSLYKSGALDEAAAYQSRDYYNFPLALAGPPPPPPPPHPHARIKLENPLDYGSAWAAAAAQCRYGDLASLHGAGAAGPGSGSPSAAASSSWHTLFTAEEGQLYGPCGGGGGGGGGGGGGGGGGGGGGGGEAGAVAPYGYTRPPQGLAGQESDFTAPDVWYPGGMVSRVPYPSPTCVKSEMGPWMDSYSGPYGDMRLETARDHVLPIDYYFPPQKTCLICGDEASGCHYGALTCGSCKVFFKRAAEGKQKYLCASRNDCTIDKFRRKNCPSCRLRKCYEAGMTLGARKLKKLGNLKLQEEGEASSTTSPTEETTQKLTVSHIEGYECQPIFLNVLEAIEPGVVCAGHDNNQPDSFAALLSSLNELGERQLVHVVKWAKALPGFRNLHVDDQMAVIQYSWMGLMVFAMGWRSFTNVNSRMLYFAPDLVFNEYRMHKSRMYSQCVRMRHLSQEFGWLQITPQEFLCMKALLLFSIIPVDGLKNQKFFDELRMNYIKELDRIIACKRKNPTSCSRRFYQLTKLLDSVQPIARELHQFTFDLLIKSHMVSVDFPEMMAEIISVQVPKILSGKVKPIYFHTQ

The target of the test is Nucleoli Translocation, AR (gene 367) (UniProt P10275). The experiment in a line: UPITT_HCI_U2OS_AR_TIF2_Nucleoli_Agonist: University of Pittsburgh U2OS Androgen Receptor-Transcriptional Intermediary Factor 2 (AR-TIF2) Agonism High Content Imaging Assay for Nucleoli Translocation (AID 2283998). Put shortly:
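High-content images quantify nucleolar accumulation of RFP-fused AR in cells also expressing GFP-TIF2; the endpoint is fitted as signal gain versus DMSO controls across final concentrations of 0.195 to 50 uM.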
Regarding `COP(=S)(OC)Oc1ccc(Sc2ccc(OP(=S)(OC)OC)cc2)cc1`, the call was inactive.
Consider `O=C1C2(Cl)C3(Cl)C4(Cl)C(Cl)(Cl)C5(Cl)C3(Cl)C1(Cl)C5(Cl)C24Cl` (configuration not stated), for which the AC50 is 12.7 µM (active).
For the compound `Cl/C=C\C[N+]12CN3CN(CN(C3)C1)C2`, the result was inactive.
The same measure, in the same setting: to `c1cc[c]([Hg][c]2ccccc2)cc1` belongs “inactive”; to `COP(=O)(OC)O/C(=C\Cl)c1cc(Cl)c(Cl)cc1Cl`, “inactive”.
Regarding `C[C@H]1CCCC(=O)CCC/C=C/c2cc(O)cc(O)c2C(=O)O1`, the AC50 is 80.6 µM (active).
On the same count and under the same terms, to `Clc1ccc(COC(Cn2ccnc2)c2ccc(Cl)cc2Cl)cc1` (configuration not stated) belongs 50 µM (active).
For the compound `CC(C)(c1ccc(OCC2CO2)cc1)c1ccc(OCC2CO2)cc1` (configuration not stated), the result was inactive.
Turning to `Cc1ccccc1C(=O)Nc1cccc(OC(C)C)c1`, the result was inactive.
Still for that read-out and setting: then `C[C@H]1O[C@@H](O[C@H]2[C@@H](O)C[C@H](O[C@H]3[C@@H](O)C[C@H](O[C@H]4CC[C@@]5(C)[C@H](CC[C@@H]6[C@@H]5CC[C@]5(C)[C@@H](C7=CC(=O)OC7)CC[C@]65O)C4)O[C@@H]3C)O[C@@H]2C)C[C@H](O)[C@@H]1O`, with “inactive”; and `CCOP(=S)(OCC)Oc1nc(Cl)c(Cl)cc1Cl`, with “inactive”.
On the same count and under the same terms, then `CCSC(C)CC1CC(=O)C(C(CC)=NOC/C=C/Cl)=C(O)C1` (configuration not stated), with “inactive”.
Still for that read-out and setting: to `CC(C)c1cccc(C(C)C)c1O` belongs “inactive”; to `CN(CCCC(=O)c1cccnc1)N=O`, “inactive”.
Turning to `Cc1ccc2ccccc2c1C`, the compound was classed as inactive.
The same measure, in the same setting: to `CC(=O)[O][Hg][c]1ccccc1` belongs “inactive”; to `COP(=O)(OC)OC`, “inactive”.
Still for that read-out and setting: to `O=c1[nH]c(=O)[nH]c(=O)[nH]1` belongs “inactive”; to `COP(=S)(OC)Oc1cc(Cl)c(Cl)cc1Cl`, “inactive”; to `CCC(=O)C(CC(C)N(C)C)(c1ccccc1)c1ccccc1` (configuration not stated), “inactive”.
Still for that read-out and setting: then `CC12CC1(C)C(=O)N(c1cc(Cl)cc(Cl)c1)C2=O` (configuration not stated), with “inactive”.
For `C=CC(=O)OCCCCCC(C)C`, the compound was classed as inactive.
